Reference: PubChem BioAssay AID485395 (ICCB-Longwood Screening Facility, Harvard Medical School, 2010)
The campaign covered roughly 120,000 compounds. About 55 (0.05%) were called active. Cut-off read from the data, not from the text of the source: active = inhibition above about 25% (passing the limit was not always enough); inactive = the rest. The entries come from a sample that favours actives as a whole.

system: replicative DNA helicase (DnaC/DnaB), Staphylococcus aureus; assay: inhibitors of S. aureus replicative helicase, primary screen, biochemical, fluorescence unwinding readout (AID 485395);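 note: 0% = mean of negative control wells and 100% = mean of positive control wells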; settings: purified S. aureus helicase, fluorescence unwinding assay; hits give high values; concentration not given here

inhibition, inactive:
NS(=O)(=O)c1ccc(CNC(=O)c2cccc3cccnc23)cc1 -13%
CC(C)(C)NC(=O)C(C)(C)Oc1ccc(Cl)cc1 -13%
COc1ccc2c(=O)c(-c3ccc(F)cc3)coc2c1 0%
Cc1cc(C)cc(NC(=O)N2CCC3(CC2)OCCO3)c1 24%
CC(C)N(C(=O)CSc1nnc2sc3ccccc3n12)C(C)C 7%
COCCN(Cc1nc2ccccc2c(=O)[nH]1)C(=O)C1=NN(c2cccc(C)c2)C(=O)CC1 4%
O=C(Cc1c(F)cccc1Cl)OCc1ncc(-c2ccccc2)o1 -4%
CC1CCC(C(=O)NC(C(=O)N2CCN(Cc3ccccc3)CC2)C(C)C)CC1 (configuration not stated) 0%
CN1C/C(=C/c2ccc3c(c2)OCCO3)C(=O)/C(=C/c2ccc3c(c2)OCCO3)C1 8%
CN1C2=C(C(=O)CCC2)C(c2ccc(O)c(Cl)c2)C2=C1CCCC2=O 10%
Cc1nc2cc(N=Cc3ccc(Cl)cc3)ccc2n1Cc1ccccc1 10%
CCC(Sc1nnc(-c2cc3occc3n2C)n1-c1ccccc1C)C(=O)Nc1ccc(C)cc1 (configuration not stated) 10%
NNC(=O)CNC(=O)c1cccc2ccccc12 17%
Cc1cn2ccccc2c1P(=Nc1ccccc1)(N1CCOCC1)N1CCOCC1 7%
Cc1ccc(O)c(NC(=O)c2cccs2)c1 8%
CCOc1ccc(CCNC(=O)Nc2ccc(C)c(C)c2)cc1OCC -3%
Cc1cc(NC(=O)COC(=O)C2=COCCO2)n(-c2ccccc2)n1 4%
Cc1ccc(CN(C)C(=O)c2n[nH]c3ccccc23)o1 -4%
O=C(N/N=C/c1c(-c2ccccc2)nc2sccn12)c1ccc2ccccc2n1 15%
C1=C(c2ccccc2)Nc2ncnn2C1c1ccco1 (configuration not stated) -1%
Cc1cnc(C(=O)Nc2ccc(S(=O)(=O)NC(C)C)cc2)cn1 -1%
c1ccc(-n2nnnc2N2CCCC2c2nc3ccccc3s2)cc1 (configuration not stated) -12%
COc1ccc(C)cc1NC(=O)CSC1CCCC1 -1%
CCOC(=O)c1c(Cc2cccc(C)c2)c[nH]c1-c1ccccc1 9%
Cc1nc2ncnn2c(C)c1CCC(=O)N(Cc1cccnc1)c1ccc2c(c1)OCO2 -82%
CCOC(=O)Cc1sc(NC(C)=O)nc1-c1ccccc1 -9%
N#Cc1cccc(OCC(=O)NCC(F)(F)F)c1 12%
Cc1noc(C)c1COC(=O)c1cccc(S(=O)(=O)N(C)C2CCCCC2)c1 -11%
Cc1sc2nc(CN3CCCC3)nc(NC(C)C)c2c1C -5%
CN1CCN(C(=O)c2ccc(-c3ccc(Br)cc3)o2)CC1 -25%
CCc1ccc(C(=O)C(C)Sc2nnc(-c3ccccc3)o2)cc1 (configuration not stated) -5%

inhibition, active:
CC1=Nc2nc(N3CC(C)OC(C)C3)c(C#N)c3c4c(nc(c23)N1)N(c1ccccc1)C(=O)C4 (configuration not stated) 54%
